This is an account of results in PubChem BioAssay AID777 (Sanford-Burnham Center for Chemical Genomics, 2007).

Among all 96,000 compounds or so, about 19,000 (20%) were called active. Not all results are given here. Unmarked numbers belong to inactive results.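 How the source made its calls: active means blocking of liver enzyme CYP2C9 beyond about 50% at 5 µM (limit read from the data); inactive means the rest.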

The target in this experiment is Cytochrome P450 2C9 (Homo sapiens) (UniProt P11712). Put plainly: blockers of cytochrome P450 2C9 activity – biochemical, luminescence, ADME assay, primary screen (AID 777). The conditions noted are these: CYP2C9 Supersomes, luciferin-H conversion, at 5 µM, stronger effect = higher value.
Sequence of Cytochrome P450 2C9 (Homo sapiens) (P11712 whole entry, looked up): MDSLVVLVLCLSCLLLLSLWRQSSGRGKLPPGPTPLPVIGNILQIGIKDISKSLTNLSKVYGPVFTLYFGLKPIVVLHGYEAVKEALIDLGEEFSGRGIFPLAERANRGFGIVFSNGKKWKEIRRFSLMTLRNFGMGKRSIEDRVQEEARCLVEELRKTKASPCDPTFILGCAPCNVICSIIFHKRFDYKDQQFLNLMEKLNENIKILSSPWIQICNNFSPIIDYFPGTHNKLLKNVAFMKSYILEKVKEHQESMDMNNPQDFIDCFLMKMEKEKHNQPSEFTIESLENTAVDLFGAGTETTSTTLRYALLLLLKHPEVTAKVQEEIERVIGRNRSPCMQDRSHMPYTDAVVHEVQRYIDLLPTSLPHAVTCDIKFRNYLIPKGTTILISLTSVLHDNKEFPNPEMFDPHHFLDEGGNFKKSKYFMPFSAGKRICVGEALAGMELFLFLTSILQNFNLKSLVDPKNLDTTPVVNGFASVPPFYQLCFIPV
By inhibition is commonly meant the relative decrease from the control value, in per cent. Consider `CC(C)C(NC(=O)c1ccc(Cl)cc1)C(=O)O` (configuration not stated), for which the inhibition was -5.3%.

Regarding `CS(=O)(=O)Nc1ccc(C(=O)N2CCCC2)cc1`, the inhibition is 17.2%. With `O=C(CSCc1cccs1)N1CCCC1`, the inhibition was -22.8%. Then `CCN(CC)Cc1c(C(=O)OC)nnn1-c1nonc1N`, with -22.1%; and `Clc1ccc(CSc2nnc(/C=C/c3ccccc3)o2)c(Cl)c1`, with 49.9%; and `CC(C)NC(=O)c1ccccc1S(=O)c1ccccc1C#N` (configuration not stated), with -1.3%. Then `Cc1ccc(-c2nnc(SC(C)C#N)n2N)cc1` (configuration not stated), with 1.1%; and `Cc1cccc(-n2ncc3c(N4CCc5ccccc54)ncnc32)c1`, with -9.6%; and `CC(C)C(=O)Nc1cccc(NC(=S)NC(=O)C(c2ccccc2)c2ccccc2)c1`, with 98.8% (active). Under `COc1ccc(NCc2nnc(SCc3ccccc3)n2-c2ccc(OC)cc2)cc1` stands 59.6% (active); under `CCN1CCN(C(=O)c2ccccc2N(C)S(=O)(=O)c2ccc(C)cc2)CC1`, -1.6%; under `CCN(CC)S(=O)(=O)c1cccc(C(=O)Nc2ccccc2)c1`, 38.7%.

As for `CC(=O)NC(C)(C)C1CC=C(C)/C(=N\O)C1` (configuration not stated), the inhibition is -8.6%.

For the compound `Cn1c(CNC(=O)C(C)(C)C)nc2ccccc21`, the inhibition was -13.1%. Then `Cc1nc(SCC(=O)N2CC(=O)Nc3ccccc32)c2c(C)c(C)sc2n1`, with 55.2% (active). On to `CCCn1c(=O)c(-c2ccccc2)c(O)c2ccccc21`, for which the inhibition was 1.5%. Then `CCCCOC(=O)c1[nH]c(C)c(C(=O)OC)c1C`, with 61.2% (active). Then `O=C(O)c1cc2ccccc2c(=O)s1`, with -1.7%; and `C=CCOC(=O)C1=C(C)OC(N)=C(C#N)C1c1ccc(F)cc1` (configuration not stated), with 44.5%; and `Cc1c2cnn(-c3ccccc3)c(=O)c2c(C)n1CCCC(=O)N1CCN(C)CC1`, with -0.9%. Under `O=C(CN1C(=O)CC(c2ccccc2)=Nc2ccccc21)NC1CCCCC1` stands 52.3% (active); under `CCOC(=O)c1c(C)n(C)c2ccc(OC)c(NC(=O)CN3CCC4(CC3)OCCO4)c12`, 18.3%. For `CCOC(=O)CCc1c(C)c2ccc(OCc3nn[nH]n3)c(C)c2oc1=O`, the inhibition was 86.3% (active). Then `O=C(NCc1ccccn1)c1cc2ccccc2oc1=O`, with -26%; and `Oc1c(C(c2ccccn2)N2CCOCC2)ccc2cccnc12` (configuration not stated), with -11.4%. Under `O=C(c1ccccc1Oc1ccccc1)N1CCN(c2ccc(F)cc2)CC1` stands 77% (active).

For `Cc1nc(CNS(=O)(=O)c2cccnc2)cs1`, the inhibition was 8.8%.

Regarding `CCCOc1ccc2c3c(c(=O)oc2c1OCCC)CCC3`, the inhibition was -0.6%. Under `O=P(O)(CP(=O)(c1ccccc1)c1ccccc1)c1ccccc1O` stands -5.8%. Then `Cc1ccc(S(=O)(=O)N(CC(=O)NCCSC2CCCCC2)c2ccccc2F)cc1`, with -9.7%; and `CCCC(C(=O)N1CCOCC1)N1C(=O)C2C3C=CC(C3)C2C1=O` (configuration not stated), with -2.2%.

As for `CCOCCn1c(C(C)C)nc2ccccc21`, the inhibition is 5.1%. Under `O=C(Cn1nnc(-c2ccc3c(c2)OCO3)n1)NCc1ccco1` stands 16.6%; under `Cc1nc2ccccc2cc1OCc1ccc(F)cc1`, 47.1%. For the compound `CCOC(=O)N1CCN(C(=O)c2ccc3c(c2)N(Cc2ccc(C)cc2)CCS3)CC1`, the inhibition is 32.3%. Then `COc1ccc(CCNC(=O)CCn2c(=O)oc3ccccc32)cc1OC`, with 8.1%. Then `O=C1CN(c2nc(-c3ccccc3)c3cc(Br)ccc3n2)c2ccccc2N1`, with -6.3%. Then `O=C(NCC1CCC(C(=O)O)CC1)OCc1ccccc1` (configuration not stated), with -10.5%; and `O=C(Nc1ccn(Cc2ccccc2F)n1)c1ccc(COc2ccc(Cl)cc2Cl)o1`, with 92.6% (active).

Turning to `C#CCNc1nc(C(C)C)nc2c1nnn2Cc1ccccc1F`, the inhibition is 40.2%. Then `O=C(Nc1ccccc1)c1nnsc1S(=O)(=O)c1ccc(Cl)cc1`, with 74.9% (active); and `CCCCN1C(=O)CC(N2CCOCC2)C1=O` (configuration not stated), with 1.5%; and `Cc1cccc(-n2c(N)cc(=O)nc2SC(C)C(=O)NC2CCCCC2)c1` (configuration not stated), with 27.7%. Under `COc1ccc(Cn2c(C)c(C)c(C#N)c2NC(=O)Nc2ccc(F)cc2)cc1` stands 13.6%.

Turning to `COc1ccc(-c2nnn(CC(=O)N(CCO)C(C(=O)NC3CCCC3)c3ccc(F)cc3)n2)cc1` (configuration not stated), the inhibition is -3.9%.

With `CCCCNC(=O)OC(C)CNC(=O)OC` (configuration not stated), the inhibition was -7.6%. Then `C=C(C)Cn1c(N2CCCC2)nc2c1c(=O)[nH]c(=O)n2C`, with -5%.

On to `CC(=O)c1cc(C#N)c(SCC(=O)C(C)(C)C)nc1C`, for which the inhibition was 22.5%. Regarding `Cc1cc(C)c2cc(CN(Cc3cccs3)Cc3nnnn3CC3CCCO3)c(=O)[nH]c2c1` (configuration not stated), the inhibition was 75.5% (active).

As to `CCCCNC(=O)CSc1nccn1Cc1ccccc1`, the inhibition is 23%.

As for `COc1ccc(C2=NO[C@@H]3C(=O)N(Cc4ccccc4)C(=O)[C@H]23)cc1OC`, the inhibition was 47%. Then `Cn1c2ccccc2n2c(=O)c(=O)n(CC(=O)c3ccc(F)cc3)nc12`, with -18%; and `COC(=O)c1sc(NC(=O)c2csc3c2CCCC3)nc1C`, with -7.3%. On to `N#CCCN1CCN(S(=O)(=O)c2ccc(S(=O)(=O)N3CCCC3)cc2)CC1`, for which the inhibition is 16.2%.

`O=C(CSc1nnc(-c2ccncc2)n1C1CCCCC1)Nc1ccccc1`: the inhibition was 38.6%.

With `CSc1nsc(SC)c1NC(=O)OC1CCCCC1`, the inhibition was 21.9%. Under `COC(=O)C(C)C1Sc2ccccc2NC1=O` (configuration not stated) stands 2.8%. Under `COc1cccc(OC)c1C(=O)Nc1ccc(N2CCCCC2)cc1` stands 10.6%; under `CCn1nc(C(=O)OCC(=O)N2c3ccccc3CC2C)c2ccccc2c1=O` (configuration not stated), 80.7% (active); under `Cc1nn(C)cc1C(=O)NNC(=S)Nc1ccc(Cl)cc1`, 18.7%. Then `COc1ccc(-c2nn(C)c(=O)c3ccccc23)cc1NC(=O)COc1ccccc1`, with 27.9%; and `COc1ccccc1-n1cnc2cc(C(=O)NCC3CCCO3)ccc21` (configuration not stated), with -36.5%.
